# Test results: article PMC7862700, “An all-to-all approach to the identification of sequence-specific readers for epigenetic DNA modifications on cytosine”
# Experiments:
# Test in all cases: DAPPL (digital affinity profiling via proximity ligation, sequencing); 10 mM Tris-HCl pH 7.5, 50 mM NaCl, 1 mM DTT, 4% glycerol, room temperature, 30 min; GST-TFs on glutathione beads, 16-mer random dsDNA library, 0.1% formaldehyde crosslink after washing; high values mean tight binding
# FLI1 = molecular target: T1, FLI1 (Homo sapiens, UniProt Q01543 1-452); settings: protein: recombinant; tags: N-terminal GST; dsDNA, one strand shown
# T1 sequence: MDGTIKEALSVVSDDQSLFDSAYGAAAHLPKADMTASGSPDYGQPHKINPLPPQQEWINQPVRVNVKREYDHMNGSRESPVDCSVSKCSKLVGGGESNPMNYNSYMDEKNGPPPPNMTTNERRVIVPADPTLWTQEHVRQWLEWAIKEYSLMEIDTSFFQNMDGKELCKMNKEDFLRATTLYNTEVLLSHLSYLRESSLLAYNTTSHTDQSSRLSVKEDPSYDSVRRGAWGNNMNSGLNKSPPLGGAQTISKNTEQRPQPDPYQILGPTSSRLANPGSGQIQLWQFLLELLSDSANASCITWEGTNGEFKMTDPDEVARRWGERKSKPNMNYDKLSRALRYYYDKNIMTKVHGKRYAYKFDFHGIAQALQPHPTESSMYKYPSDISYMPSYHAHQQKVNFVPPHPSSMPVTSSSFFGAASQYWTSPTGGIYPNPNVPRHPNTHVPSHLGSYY
# Procedure, shortened: (§1)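 After expression in yeast as GST fusions, human transcription factors were bound to glutathione beads, DNA-barcoded and mixed with a tag-only sample. The pools were incubated with 200 nmole of a 16-mer random double-stranded DNA library in Tris/NaCl/DTT/glycerol buffer (30 min, room temperature), washed and crosslinked with 0.1% formaldehyde. Proximity ligation with BsaI/T4 ligase ran for 1 h at 37 °C, before PCR amplification and sequencing on an Illumina NextSeq500. Binding signal is a hexamer's read frequency for a factor divided by its frequency for the tag-only sample.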
# ELK1 = molecular target: T2, ELK1 (Homo sapiens, UniProt P19419 1-428); settings: protein: recombinant; tags: N-terminal GST; dsDNA, one strand shown
# T2 sequence: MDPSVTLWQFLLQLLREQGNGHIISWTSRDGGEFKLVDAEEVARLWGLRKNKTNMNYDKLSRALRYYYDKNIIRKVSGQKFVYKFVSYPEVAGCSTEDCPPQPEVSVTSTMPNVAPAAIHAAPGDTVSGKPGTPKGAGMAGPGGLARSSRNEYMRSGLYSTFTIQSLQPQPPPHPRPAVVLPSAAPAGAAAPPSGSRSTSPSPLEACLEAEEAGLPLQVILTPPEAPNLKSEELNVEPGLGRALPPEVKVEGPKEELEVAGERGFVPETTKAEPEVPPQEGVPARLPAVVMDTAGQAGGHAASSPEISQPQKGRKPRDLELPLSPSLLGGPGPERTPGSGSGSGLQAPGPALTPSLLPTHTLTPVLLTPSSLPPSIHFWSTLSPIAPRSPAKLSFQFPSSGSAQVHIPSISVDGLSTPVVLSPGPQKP
# Procedure, shortened: as §1
# GABPA = molecular target: T3, GABPA (Homo sapiens, UniProt Q06546 1-454); settings: protein: recombinant; tags: N-terminal GST; dsDNA, one strand shown
# T3 sequence: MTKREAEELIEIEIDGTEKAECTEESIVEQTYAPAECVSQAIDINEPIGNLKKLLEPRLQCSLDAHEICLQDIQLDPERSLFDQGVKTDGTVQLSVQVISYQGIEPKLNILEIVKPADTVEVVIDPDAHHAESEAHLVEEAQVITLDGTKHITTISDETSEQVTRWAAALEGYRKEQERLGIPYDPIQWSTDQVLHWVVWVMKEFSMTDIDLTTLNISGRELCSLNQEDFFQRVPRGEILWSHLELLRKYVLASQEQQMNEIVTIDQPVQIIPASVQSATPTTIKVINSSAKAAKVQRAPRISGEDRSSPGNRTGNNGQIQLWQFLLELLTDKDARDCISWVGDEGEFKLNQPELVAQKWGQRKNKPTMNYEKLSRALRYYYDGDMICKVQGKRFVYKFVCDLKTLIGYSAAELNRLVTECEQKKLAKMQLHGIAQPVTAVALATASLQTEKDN
# Procedure, shortened: as §1
# ERG = molecular target: T4, ERG (Homo sapiens, UniProt P11308 1-479); settings: protein: recombinant; tags: N-terminal GST; dsDNA, one strand shown
# T4 sequence: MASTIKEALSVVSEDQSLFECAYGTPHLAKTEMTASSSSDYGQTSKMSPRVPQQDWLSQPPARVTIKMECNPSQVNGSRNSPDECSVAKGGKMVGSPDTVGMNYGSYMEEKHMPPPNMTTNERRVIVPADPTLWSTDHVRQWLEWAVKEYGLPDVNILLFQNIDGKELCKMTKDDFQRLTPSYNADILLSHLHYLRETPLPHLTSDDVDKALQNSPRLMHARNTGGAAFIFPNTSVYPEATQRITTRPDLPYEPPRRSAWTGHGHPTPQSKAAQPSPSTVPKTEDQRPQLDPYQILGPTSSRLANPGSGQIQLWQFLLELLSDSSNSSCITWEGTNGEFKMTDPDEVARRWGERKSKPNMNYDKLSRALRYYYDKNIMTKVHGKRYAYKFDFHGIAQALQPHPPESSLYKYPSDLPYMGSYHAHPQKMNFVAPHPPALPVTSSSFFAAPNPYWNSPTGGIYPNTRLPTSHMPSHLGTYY
# Procedure, shortened: as §1
# ELF1 = ELF1 (Homo sapiens, UniProt P32519 1-619); settings: protein: recombinant; tags: N-terminal GST; dsDNA, one strand shown
# Chain of ELF1 (P32519 whole entry): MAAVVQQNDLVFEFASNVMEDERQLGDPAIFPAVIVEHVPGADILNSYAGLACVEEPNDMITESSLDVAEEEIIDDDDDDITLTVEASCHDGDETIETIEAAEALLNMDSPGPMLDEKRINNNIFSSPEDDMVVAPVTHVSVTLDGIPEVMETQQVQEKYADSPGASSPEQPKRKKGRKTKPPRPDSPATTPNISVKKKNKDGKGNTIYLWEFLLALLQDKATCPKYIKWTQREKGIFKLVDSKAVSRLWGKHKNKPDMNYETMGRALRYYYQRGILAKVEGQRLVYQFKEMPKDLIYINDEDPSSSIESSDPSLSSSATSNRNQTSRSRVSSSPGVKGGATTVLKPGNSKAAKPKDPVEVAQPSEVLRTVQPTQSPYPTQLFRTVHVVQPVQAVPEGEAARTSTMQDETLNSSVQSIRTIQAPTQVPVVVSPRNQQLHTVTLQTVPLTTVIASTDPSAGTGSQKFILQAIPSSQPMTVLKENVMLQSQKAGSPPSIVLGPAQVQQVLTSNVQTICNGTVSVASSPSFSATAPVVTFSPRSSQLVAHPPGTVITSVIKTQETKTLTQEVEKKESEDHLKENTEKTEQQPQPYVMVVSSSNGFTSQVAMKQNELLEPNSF
# Procedure, shortened: as §1
# EHF = molecular target: T5, EHF (Homo sapiens, UniProt Q9NZC4 1-300); settings: protein: recombinant; tags: N-terminal GST; dsDNA, one strand shown
# T5 sequence: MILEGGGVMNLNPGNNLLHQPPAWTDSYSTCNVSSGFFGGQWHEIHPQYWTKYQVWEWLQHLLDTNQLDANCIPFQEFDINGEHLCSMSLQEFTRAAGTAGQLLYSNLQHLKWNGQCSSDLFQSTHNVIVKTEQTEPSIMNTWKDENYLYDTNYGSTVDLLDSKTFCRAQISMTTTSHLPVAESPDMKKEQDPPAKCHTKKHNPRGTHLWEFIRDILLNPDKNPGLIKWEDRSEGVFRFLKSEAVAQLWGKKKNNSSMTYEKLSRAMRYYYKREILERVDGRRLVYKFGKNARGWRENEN
# Procedure, shortened: as §1
# SPI1 = SPI1 (Homo sapiens, UniProt P17947 1-270); settings: protein: recombinant; tags: N-terminal GST; dsDNA, one strand shown
# Procedure, shortened: as §1
# SPIB = SPIB (Homo sapiens, UniProt Q01892 1-262); settings: protein: recombinant; tags: N-terminal GST; dsDNA, one strand shown
# Chain of SPIB (Q01892 whole entry): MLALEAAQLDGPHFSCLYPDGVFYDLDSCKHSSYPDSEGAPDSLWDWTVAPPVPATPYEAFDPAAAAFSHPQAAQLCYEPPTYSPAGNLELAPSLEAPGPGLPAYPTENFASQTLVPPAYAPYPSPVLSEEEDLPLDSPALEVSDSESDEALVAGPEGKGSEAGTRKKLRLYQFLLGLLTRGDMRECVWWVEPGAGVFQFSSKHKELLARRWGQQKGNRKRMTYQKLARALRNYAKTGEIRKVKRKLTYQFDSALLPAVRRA
# Procedure, shortened: as §1
# ELK3 = molecular target: T6, ELK3 (Homo sapiens, UniProt P41970 1-407); settings: protein: recombinant; tags: N-terminal GST; dsDNA, one strand shown
# T6 sequence: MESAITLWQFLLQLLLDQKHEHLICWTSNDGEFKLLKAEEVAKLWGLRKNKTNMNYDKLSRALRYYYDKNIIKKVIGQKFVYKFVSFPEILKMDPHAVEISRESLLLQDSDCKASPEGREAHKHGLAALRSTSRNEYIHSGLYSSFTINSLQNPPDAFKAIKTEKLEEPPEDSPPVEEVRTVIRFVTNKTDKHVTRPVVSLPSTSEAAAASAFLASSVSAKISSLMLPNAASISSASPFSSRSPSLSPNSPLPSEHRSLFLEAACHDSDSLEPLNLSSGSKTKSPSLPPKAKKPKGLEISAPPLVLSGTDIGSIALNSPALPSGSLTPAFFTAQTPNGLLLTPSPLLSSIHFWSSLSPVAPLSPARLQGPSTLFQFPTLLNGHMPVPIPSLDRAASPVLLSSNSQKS
# Procedure, shortened: as §1
# FEV = molecular target: T7, FEV (Homo sapiens, UniProt Q99581 1-238); settings: protein: recombinant; tags: N-terminal GST; dsDNA, one strand shown
# T7 sequence: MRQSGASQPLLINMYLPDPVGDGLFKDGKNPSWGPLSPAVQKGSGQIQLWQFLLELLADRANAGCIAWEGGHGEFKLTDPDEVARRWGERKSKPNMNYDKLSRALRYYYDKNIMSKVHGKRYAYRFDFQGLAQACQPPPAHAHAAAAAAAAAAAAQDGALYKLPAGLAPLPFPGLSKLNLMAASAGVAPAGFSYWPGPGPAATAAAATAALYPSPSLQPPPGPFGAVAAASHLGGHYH
# Procedure, shortened: as §1
# ETV5 = ETV5 (Homo sapiens, UniProt P41161 1-510); settings: protein: recombinant; tags: N-terminal GST; dsDNA, one strand shown
# Chain of ETV5 (P41161 whole entry): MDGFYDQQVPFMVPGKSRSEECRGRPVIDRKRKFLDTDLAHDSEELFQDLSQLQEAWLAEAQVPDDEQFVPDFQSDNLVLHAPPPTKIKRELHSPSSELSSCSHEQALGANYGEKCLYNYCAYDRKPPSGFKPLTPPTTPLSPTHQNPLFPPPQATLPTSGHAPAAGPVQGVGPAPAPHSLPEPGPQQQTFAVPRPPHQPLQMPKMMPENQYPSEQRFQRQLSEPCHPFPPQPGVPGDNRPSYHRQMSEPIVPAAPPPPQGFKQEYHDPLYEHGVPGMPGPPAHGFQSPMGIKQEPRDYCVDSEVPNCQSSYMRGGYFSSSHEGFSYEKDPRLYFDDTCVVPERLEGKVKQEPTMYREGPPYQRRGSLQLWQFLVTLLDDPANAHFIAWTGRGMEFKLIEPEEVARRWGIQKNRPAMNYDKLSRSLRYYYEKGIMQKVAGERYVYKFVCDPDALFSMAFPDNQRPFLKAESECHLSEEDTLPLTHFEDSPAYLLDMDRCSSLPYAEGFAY
# Procedure, shortened: as §1
# HSF1 = HSF1 (Homo sapiens, UniProt Q00613 1-529); settings: protein: recombinant; tags: N-terminal GST; chain copies: 3; dsDNA, one strand shown
# Chain of HSF1 (Q00613 whole entry): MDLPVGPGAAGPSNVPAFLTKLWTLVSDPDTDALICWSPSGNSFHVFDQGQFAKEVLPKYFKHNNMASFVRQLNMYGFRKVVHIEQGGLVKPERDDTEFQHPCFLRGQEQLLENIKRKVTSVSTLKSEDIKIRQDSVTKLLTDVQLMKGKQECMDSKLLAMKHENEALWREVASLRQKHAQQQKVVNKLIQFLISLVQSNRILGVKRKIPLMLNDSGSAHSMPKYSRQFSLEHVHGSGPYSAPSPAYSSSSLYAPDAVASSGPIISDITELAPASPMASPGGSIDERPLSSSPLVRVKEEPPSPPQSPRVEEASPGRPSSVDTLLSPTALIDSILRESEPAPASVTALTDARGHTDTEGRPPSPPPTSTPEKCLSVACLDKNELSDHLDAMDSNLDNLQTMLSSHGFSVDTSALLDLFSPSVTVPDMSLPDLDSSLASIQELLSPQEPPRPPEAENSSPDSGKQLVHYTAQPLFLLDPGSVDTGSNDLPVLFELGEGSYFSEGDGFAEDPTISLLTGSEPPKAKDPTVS
# Procedure, shortened: as §1
# SPIC = molecular target: T8, SPIC (Homo sapiens, UniProt Q8N5J4 1-248); settings: protein: recombinant; tags: N-terminal GST; dsDNA, one strand shown
# T8 sequence: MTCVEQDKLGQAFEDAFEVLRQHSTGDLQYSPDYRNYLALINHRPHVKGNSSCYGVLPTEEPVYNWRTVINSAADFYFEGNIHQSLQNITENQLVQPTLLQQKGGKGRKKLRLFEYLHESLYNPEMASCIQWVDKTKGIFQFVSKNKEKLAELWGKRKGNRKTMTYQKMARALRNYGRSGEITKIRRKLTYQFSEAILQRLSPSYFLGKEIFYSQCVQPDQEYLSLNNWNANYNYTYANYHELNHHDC
# Procedure, shortened: as §1
# ELF4 = ELF4 (Homo sapiens, UniProt Q99607 1-663); settings: protein: recombinant; tags: N-terminal GST; dsDNA, one strand shown
# Chain of ELF4 (Q99607 whole entry): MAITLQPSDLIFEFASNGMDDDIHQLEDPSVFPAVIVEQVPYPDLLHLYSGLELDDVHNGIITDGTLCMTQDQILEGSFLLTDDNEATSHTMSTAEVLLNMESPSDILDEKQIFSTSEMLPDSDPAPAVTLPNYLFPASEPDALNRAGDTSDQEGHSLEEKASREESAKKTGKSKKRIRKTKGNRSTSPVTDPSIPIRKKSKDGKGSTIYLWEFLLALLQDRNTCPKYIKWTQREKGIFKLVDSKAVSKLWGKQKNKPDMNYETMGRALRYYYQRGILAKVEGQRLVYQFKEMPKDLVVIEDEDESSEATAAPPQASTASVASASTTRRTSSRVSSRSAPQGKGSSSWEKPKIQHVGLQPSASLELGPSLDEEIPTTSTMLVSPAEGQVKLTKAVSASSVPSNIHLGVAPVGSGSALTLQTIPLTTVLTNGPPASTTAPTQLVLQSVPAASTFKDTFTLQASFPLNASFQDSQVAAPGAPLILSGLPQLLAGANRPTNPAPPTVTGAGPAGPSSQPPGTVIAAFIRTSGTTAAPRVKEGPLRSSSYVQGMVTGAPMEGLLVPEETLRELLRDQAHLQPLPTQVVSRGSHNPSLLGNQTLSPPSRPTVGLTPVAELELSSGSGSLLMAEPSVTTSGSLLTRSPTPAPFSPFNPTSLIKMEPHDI
# Procedure, shortened: as §1
# ELK4 = molecular target: T9, ELK4 (Homo sapiens, UniProt P28324-2 1-405); settings: protein: recombinant; tags: N-terminal GST; dsDNA, one strand shown
# T9 sequence: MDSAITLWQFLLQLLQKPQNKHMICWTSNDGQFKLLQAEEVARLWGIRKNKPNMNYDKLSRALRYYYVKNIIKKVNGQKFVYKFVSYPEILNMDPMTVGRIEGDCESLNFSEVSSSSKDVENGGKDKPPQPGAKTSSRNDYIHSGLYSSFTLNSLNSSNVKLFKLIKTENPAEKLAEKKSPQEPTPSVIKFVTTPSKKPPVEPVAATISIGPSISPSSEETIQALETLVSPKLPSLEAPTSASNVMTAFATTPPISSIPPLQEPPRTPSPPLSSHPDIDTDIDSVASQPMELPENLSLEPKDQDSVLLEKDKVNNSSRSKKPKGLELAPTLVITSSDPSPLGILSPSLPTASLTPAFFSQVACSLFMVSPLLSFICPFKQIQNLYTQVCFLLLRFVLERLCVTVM
# Procedure, shortened: as §1
# ETV2 = molecular target: T10, ETV2 (Homo sapiens, UniProt O00321 1-342); settings: protein: recombinant; tags: N-terminal GST; dsDNA, one strand shown
# T10 sequence: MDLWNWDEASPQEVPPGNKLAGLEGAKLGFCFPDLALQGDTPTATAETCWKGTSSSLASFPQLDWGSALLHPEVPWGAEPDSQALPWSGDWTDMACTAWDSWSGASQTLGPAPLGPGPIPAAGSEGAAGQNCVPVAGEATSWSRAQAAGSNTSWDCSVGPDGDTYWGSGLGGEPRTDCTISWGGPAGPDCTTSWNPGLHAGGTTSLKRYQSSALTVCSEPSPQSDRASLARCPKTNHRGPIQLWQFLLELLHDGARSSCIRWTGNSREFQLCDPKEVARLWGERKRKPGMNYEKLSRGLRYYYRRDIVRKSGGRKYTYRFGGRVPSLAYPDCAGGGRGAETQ
# Procedure, shortened: as §1
# ELF3 = molecular target: T11, ELF3 (Homo sapiens, UniProt P78545 1-371); settings: protein: recombinant; tags: N-terminal GST; dsDNA, one strand shown
# T11 sequence: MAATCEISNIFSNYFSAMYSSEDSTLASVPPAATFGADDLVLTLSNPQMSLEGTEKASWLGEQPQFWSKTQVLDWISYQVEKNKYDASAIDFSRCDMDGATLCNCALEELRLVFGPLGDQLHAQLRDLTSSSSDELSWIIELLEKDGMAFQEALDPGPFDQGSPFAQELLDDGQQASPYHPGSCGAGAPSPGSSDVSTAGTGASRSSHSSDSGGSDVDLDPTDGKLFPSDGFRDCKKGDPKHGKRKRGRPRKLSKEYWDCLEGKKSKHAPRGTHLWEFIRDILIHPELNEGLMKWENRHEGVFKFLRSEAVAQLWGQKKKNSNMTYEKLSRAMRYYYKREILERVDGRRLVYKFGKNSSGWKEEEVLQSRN
# Procedure, shortened: as §1
# CRX = CRX (Homo sapiens, UniProt O43186 1-299); settings: protein: recombinant; tags: N-terminal GST; dsDNA, one strand shown
# Chain of CRX (O43186 whole entry): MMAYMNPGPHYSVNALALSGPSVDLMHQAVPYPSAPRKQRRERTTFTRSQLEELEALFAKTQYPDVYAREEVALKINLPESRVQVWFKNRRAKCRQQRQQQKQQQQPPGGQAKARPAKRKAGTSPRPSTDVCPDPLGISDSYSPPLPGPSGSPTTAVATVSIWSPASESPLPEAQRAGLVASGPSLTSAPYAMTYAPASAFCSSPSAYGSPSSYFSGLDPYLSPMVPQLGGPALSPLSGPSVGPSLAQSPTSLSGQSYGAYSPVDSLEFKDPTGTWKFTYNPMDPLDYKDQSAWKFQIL
# Procedure, shortened: as §1
# ETV1 = ETV1 (Homo sapiens, UniProt P50549 1-477); settings: protein: recombinant; tags: N-terminal GST; dsDNA, one strand shown
# Chain of ETV1 (P50549 whole entry): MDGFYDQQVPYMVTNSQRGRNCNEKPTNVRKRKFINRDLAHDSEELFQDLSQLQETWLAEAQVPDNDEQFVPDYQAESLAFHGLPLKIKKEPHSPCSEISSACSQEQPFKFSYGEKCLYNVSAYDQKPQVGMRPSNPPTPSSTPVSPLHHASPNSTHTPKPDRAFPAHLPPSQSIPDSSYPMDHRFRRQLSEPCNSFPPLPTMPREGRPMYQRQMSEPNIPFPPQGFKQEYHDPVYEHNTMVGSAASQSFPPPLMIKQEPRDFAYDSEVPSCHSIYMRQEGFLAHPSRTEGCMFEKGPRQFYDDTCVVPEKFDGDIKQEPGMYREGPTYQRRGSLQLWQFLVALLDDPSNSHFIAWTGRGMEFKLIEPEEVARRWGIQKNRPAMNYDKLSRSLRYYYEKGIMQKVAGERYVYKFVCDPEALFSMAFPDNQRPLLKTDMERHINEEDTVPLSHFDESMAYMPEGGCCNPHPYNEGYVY
# Procedure, shortened: as §1
sequence,measurement,setting,value
GTCTTT,binding signal,FLI1,"1.28 fold enrichment (6-mer frequency, TF over GST control)"
same,binding signal,ELK1,"1.21 fold enrichment (6-mer frequency, TF over GST control)"
same,binding signal,GABPA,"1.35 fold enrichment (6-mer frequency, TF over GST control)"
same,binding signal,ERG,"1.15 fold enrichment (6-mer frequency, TF over GST control)"
same,binding signal,ELF1,"1.26 fold enrichment (6-mer frequency, TF over GST control)"
same,binding signal,EHF,"1.2 fold enrichment (6-mer frequency, TF over GST control)"
same,binding signal,SPI1,"1.38 fold enrichment (6-mer frequency, TF over GST control)"
same,binding signal,SPIB,"1.23 fold enrichment (6-mer frequency, TF over GST control)"
same,binding signal,ELK3,"1.34 fold enrichment (6-mer frequency, TF over GST control)"
same,binding signal,FEV,"1.14 fold enrichment (6-mer frequency, TF over GST control)"
same,binding signal,ETV5,"1.22 fold enrichment (6-mer frequency, TF over GST control)"
same,binding signal,HSF1,"1.22 fold enrichment (6-mer frequency, TF over GST control)"
same,binding signal,SPIC,"1.26 fold enrichment (6-mer frequency, TF over GST control)"
same,binding signal,ELF4,"1.22 fold enrichment (6-mer frequency, TF over GST control)"
same,binding signal,ELK4,"1.21 fold enrichment (6-mer frequency, TF over GST control)"
same,binding signal,ETV2,"1.12 fold enrichment (6-mer frequency, TF over GST control)"
same,binding signal,ELF3,"1.27 fold enrichment (6-mer frequency, TF over GST control)"
same,binding signal,CRX,"1.24 fold enrichment (6-mer frequency, TF over GST control)"
same,binding signal,ETV1,"1.13 fold enrichment (6-mer frequency, TF over GST control)"
